# A number with no mark means an inactive call.
# What was measured:
# Assay in all cases: log2 ratio of Biotin-Ahx-Ub-VS probe labelling (fragment/DMSO); higher = less target engagement (more negative = stronger competition), active = hit call of the paper (q ≤ 0.05, log2 ratio ≤ -1)
# Conditions in all cases: compound concentration: 200 uM; treatment time: 3 h
# USP16 = USP16 (UniProt Q9Y5T5)
# How it was run: (§1)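 Labelling with Biotin-Ahx-Ub-VS (0.5 µM final, 1 h) followed a 3 h triplicate treatment of HEK293T lysate (495 µg per sample, Tris/CHAPS/IGEPAL buffer with protease inhibitors) with fragment at 200 µM or vehicle. Labelled DUBs were NeutrAvidin-enriched, digested with LysC and trypsin, and run by diaPASEF LC-MS/MS. The values, average log2 fragment/vehicle ratios by unpaired t-test, come from global-median-normalised Spectronaut label-free quantities. Proteins with ≥2 unique peptides were used.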
# USP19 = target: T1, USP19 (UniProt O94966)
# T1 sequence (whole entry): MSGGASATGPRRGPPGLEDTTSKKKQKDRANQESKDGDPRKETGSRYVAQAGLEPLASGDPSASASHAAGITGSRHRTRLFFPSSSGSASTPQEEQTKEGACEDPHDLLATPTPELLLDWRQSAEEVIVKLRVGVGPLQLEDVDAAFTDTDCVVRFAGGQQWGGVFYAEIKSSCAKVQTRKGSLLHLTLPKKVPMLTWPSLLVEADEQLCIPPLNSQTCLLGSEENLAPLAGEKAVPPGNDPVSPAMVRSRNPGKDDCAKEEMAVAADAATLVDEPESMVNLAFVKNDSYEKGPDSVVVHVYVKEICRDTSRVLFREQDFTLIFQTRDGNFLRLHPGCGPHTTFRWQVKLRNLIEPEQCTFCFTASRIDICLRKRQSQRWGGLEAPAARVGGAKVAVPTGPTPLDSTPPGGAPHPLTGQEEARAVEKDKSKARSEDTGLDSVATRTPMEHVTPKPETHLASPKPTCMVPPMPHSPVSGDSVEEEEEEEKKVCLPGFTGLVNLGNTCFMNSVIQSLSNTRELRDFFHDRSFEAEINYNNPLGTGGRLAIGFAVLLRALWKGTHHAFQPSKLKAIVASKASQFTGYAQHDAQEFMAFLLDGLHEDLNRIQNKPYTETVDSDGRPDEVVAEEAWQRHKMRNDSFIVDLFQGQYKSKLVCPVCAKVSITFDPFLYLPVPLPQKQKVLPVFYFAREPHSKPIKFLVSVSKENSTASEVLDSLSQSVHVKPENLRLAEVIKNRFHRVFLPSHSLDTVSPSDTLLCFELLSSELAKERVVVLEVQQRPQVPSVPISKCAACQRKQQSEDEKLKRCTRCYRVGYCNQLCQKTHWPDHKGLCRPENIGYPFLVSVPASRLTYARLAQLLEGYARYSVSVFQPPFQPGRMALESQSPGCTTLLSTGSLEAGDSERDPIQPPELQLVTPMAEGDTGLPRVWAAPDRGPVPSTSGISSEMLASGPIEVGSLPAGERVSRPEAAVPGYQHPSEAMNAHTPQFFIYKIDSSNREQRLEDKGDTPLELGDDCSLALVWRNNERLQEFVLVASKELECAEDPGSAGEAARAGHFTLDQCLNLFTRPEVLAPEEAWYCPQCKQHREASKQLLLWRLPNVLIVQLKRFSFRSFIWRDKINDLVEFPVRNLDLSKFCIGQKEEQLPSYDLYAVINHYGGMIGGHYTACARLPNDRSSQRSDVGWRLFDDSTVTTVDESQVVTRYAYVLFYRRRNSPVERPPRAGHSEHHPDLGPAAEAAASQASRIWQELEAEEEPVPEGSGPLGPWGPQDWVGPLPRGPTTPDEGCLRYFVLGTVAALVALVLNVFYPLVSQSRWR
# How it was run: as §1
# USP24 = USP24 (UniProt Q9UPU5)
# How it was run: as §1
# USP25 = target: T2, USP25 (UniProt Q9UHP3)
# T2 sequence (whole entry): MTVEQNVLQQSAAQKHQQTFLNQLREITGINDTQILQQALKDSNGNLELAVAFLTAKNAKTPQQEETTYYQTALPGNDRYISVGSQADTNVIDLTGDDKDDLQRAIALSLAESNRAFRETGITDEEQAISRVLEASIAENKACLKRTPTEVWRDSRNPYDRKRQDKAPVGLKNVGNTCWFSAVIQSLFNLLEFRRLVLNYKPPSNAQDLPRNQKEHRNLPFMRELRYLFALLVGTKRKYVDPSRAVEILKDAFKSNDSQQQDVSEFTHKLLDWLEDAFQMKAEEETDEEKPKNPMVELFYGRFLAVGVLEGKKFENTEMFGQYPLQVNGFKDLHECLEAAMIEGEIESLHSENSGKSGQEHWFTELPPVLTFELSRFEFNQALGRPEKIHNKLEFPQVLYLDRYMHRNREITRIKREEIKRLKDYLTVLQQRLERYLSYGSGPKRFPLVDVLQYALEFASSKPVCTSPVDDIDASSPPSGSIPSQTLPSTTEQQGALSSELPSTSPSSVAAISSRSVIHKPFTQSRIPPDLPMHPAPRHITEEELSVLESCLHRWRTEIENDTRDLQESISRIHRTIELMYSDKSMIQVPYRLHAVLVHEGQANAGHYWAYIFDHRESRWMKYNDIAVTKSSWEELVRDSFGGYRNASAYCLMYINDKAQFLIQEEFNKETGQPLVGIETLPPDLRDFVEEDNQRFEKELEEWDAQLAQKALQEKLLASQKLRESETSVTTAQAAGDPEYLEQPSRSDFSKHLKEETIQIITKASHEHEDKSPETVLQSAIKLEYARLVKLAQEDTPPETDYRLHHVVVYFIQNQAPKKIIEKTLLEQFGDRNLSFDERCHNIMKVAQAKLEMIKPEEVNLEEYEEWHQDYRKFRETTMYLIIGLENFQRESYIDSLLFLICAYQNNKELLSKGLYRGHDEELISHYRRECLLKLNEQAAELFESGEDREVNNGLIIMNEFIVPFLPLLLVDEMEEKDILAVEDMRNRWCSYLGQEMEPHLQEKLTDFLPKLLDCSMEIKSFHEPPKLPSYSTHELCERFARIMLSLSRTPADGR
# How it was run: as §1
# USP28 = target: T3, USP28 (UniProt Q96RU2)
# T3 sequence (whole entry): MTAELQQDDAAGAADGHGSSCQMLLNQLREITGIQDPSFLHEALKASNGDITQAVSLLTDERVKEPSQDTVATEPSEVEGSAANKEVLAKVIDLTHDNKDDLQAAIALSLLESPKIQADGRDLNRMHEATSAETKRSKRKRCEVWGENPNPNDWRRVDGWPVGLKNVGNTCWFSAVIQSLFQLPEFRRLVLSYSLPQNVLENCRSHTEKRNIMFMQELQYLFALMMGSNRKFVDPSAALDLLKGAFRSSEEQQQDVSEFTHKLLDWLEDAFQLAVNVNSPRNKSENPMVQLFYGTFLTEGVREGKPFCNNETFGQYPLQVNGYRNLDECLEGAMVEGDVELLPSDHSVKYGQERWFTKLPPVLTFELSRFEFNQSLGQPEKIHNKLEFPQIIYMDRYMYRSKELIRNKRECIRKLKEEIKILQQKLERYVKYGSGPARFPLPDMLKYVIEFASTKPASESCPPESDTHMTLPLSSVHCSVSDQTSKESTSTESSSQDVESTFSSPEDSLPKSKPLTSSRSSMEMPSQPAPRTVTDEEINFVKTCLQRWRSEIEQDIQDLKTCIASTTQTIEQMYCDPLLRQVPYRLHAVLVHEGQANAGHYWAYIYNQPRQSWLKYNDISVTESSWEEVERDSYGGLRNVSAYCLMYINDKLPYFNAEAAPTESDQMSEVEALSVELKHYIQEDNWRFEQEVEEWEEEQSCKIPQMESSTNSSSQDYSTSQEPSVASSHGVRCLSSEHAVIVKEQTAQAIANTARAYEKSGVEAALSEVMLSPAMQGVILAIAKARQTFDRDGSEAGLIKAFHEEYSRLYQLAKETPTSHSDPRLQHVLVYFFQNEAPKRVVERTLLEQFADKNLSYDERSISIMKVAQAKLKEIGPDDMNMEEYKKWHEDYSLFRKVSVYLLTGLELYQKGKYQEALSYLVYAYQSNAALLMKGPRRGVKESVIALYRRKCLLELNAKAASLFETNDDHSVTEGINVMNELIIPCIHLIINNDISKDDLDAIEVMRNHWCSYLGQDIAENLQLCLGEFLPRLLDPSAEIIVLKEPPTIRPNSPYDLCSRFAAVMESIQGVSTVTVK
# How it was run: as §1
# Chain of USP16 (Q9Y5T5 whole entry, looked up, the tested form may be a part): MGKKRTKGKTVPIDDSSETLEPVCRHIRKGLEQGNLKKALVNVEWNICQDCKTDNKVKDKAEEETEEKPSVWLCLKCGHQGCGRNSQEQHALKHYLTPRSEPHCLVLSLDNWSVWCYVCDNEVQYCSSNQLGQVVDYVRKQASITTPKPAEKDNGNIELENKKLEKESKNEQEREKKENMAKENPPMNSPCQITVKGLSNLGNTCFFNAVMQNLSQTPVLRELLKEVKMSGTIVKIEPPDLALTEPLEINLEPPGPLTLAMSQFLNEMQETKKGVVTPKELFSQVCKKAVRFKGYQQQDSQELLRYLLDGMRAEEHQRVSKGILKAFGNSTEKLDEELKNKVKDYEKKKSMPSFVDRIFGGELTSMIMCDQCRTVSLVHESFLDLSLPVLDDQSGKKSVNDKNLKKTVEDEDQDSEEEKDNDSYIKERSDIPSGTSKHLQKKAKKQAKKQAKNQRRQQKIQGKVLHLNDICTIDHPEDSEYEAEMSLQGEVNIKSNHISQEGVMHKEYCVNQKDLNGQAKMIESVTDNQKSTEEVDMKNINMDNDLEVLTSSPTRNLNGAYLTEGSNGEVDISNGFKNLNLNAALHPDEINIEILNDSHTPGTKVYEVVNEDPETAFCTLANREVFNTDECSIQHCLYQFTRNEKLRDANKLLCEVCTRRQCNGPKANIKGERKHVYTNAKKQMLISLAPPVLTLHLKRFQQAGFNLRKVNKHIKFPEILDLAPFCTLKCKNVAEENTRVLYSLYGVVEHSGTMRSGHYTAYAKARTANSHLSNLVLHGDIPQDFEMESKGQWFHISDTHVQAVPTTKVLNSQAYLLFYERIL
# Chain of USP24 (Q9UPU5 whole entry): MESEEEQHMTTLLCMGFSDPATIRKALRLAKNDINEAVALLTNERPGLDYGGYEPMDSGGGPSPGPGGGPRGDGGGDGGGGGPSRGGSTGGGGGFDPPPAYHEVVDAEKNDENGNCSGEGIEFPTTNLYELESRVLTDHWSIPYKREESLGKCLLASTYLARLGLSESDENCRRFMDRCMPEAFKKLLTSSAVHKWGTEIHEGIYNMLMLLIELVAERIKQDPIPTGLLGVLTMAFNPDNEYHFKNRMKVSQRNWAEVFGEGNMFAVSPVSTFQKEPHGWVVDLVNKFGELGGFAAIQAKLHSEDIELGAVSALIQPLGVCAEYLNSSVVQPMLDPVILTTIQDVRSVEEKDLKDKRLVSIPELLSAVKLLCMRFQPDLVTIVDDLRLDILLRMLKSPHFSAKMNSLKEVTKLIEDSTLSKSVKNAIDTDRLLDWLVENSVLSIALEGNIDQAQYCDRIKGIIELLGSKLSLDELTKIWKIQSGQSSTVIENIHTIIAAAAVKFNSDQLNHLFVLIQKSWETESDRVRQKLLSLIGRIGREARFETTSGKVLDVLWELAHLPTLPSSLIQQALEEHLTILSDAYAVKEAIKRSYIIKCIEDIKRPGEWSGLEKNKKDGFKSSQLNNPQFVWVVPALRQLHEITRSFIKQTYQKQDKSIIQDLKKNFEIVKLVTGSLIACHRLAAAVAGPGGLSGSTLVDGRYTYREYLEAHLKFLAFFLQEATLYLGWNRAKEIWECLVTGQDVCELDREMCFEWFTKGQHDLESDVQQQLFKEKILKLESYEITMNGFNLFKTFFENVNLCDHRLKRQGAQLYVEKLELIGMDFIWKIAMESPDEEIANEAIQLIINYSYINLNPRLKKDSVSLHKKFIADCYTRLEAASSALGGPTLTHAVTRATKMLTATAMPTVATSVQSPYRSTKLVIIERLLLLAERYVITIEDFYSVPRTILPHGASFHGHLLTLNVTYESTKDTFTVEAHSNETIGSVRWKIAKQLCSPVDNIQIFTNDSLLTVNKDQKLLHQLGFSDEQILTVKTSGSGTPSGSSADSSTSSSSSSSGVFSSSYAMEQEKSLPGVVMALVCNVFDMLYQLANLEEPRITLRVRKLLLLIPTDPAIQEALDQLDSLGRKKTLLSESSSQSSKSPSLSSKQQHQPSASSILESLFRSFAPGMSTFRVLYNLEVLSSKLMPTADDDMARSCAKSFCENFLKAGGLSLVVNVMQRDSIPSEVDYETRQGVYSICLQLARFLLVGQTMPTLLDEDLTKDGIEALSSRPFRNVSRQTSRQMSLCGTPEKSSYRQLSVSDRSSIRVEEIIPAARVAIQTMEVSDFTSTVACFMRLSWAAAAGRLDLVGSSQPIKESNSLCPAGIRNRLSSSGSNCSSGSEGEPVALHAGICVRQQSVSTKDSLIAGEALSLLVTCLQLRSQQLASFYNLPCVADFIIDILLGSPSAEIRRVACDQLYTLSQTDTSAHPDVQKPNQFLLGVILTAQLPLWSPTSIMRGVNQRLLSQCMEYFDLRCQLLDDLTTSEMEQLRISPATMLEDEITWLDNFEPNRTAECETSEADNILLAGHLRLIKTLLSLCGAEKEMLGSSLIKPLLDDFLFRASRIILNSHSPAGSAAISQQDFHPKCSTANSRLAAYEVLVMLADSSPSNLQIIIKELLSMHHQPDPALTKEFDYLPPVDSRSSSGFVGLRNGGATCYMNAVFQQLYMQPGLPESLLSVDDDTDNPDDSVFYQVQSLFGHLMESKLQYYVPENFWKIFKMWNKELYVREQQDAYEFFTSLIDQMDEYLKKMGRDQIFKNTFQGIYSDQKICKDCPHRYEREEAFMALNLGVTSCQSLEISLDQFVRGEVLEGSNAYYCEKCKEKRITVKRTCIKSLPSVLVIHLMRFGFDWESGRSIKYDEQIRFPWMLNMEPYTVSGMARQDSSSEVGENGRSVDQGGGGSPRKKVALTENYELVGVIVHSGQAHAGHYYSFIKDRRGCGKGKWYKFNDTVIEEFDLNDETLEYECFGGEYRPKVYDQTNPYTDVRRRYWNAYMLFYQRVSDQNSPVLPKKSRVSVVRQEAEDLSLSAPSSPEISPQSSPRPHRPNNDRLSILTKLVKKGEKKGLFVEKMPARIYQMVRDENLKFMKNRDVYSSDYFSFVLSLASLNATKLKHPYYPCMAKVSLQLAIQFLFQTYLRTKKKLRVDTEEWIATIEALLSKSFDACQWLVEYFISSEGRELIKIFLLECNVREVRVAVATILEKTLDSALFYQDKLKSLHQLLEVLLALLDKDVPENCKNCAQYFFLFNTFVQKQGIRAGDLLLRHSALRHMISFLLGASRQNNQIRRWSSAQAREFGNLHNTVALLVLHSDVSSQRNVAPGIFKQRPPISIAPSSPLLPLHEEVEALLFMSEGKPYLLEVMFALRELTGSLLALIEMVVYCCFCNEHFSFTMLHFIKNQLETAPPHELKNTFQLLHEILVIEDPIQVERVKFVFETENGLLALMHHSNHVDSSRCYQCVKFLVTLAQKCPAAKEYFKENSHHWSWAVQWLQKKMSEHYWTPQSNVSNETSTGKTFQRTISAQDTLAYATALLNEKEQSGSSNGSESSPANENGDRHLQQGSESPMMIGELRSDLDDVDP
smiles,measurement,setting,value
CN(C)C(=O)c1ccc(NC(=O)CCl)cc1,log2 ratio of Biotin-Ahx-Ub-VS probe labelling,USP16,-0.712
same,log2 ratio of Biotin-Ahx-Ub-VS probe labelling,USP19,-0.166
same,log2 ratio of Biotin-Ahx-Ub-VS probe labelling,USP24,-0.00912
same,log2 ratio of Biotin-Ahx-Ub-VS probe labelling,USP25,-1.1 (active)
same,log2 ratio of Biotin-Ahx-Ub-VS probe labelling,USP28,-1.47 (active)

# — the supplement of paper PMC11732987, “Enantioselective OTUD7B fragment discovery through chemoproteomics screening and high-throughput optimisation” (Communications Chemistry, 2025)
